Results from PubChem BioAssay AID485297 (National Center for Advancing Translational Sciences (NCATS), 2010).
About 9,100 (2.8%) of roughly 320,000 compounds were called active. Inconclusive results (about 3%) are left out. For the sample, actives were picked, then their nearest neighbours and some compounds at random. Values without a mark were called inactive. Calls come from the whole dose curve; as a rule, active = well fitted activation curve with a large enough effect; inconclusive = small, poorly fitted or top-dose-only effect; inactive = no such curve, though single readings can be large or run the other way.

Assay: qHTS Assay for Rab9 Promoter Activators; note: nearly all actives have a fitted effect of over 60% in size; for activation, negative = inhibition: % of control where 0% means no effect
Settings: Huh7 Rab9 promoter-luciferase reporter, luminescence, 24 h; series mostly up to 9.22 µM; activation, negative = inhibition: at the top concentration
How it was run: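 Using Huh7 cells stably transfected with Rab9 promoter–luciferase, compounds were incubated 24 h at 37 °C, 5% CO2; luciferase luminescence was read 10 min after reagent addition.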
Potency is the fitted concentration of half-maximal effect.

| Structure (SMILES) | activation, negative = inhibition | Potency |
| --- | --- | --- |
| CN(CCO)Cc1csc2ccc(Br)cc12 | -3.42% |  |
| Cc1nc(-c2ccccc2)sc1C(=O)/C=C/N(C)C |  | 2.82 µM (active) |
| Cc1ccc(OCC(=O)Nc2ccccc2C(=O)NC2CC2)cc1 | -0.812% |  |
| CC(C)(C)C(=O)Nc1ccc(-c2cn3cccnc3n2)cc1 |  | 3.98 µM (active) |
| Cc1cc(C)cc(OCC(=O)OCC(=O)NC2CCCC2)c1 | 0.384% |  |
| CC(C)CNC(=O)CC(NCC(C)C)C(=O)O (centres undefined) | 1.69% |  |
| CN(C)c1nnnn1-c1ccc(Cl)cc1 | 2.01% |  |
| COc1ccc(NS(=O)(=O)c2cc(NC(=O)COc3ccccc3F)ccc2OC)cc1 | 1.94% |  |
| O=C(Nc1ccc2oc(-c3ccccc3F)nc2c1)c1ccco1 |  | 1 µM (active) |
| O=C(CN(c1cc(C(F)(F)F)ccc1Cl)S(=O)(=O)c1ccccc1)NCc1cccnc1 | 0.849% |  |
| N#CC(=C1CCCC1)c1nc(-c2ccc(Cl)cc2)cs1 |  | 3.16 µM (active) |
| Cc1ccc(C(=O)Cn2cccn2)cc1 | -3.96% |  |
| CN(CC(=O)Nc1ccc(OC(F)(F)F)cc1)C(=O)C1CCC1 | -5.11% |  |
| COc1ccc(/C=C2\SC(=O)N(CCC(=O)NC3CCS(=O)(=O)C3)C2=O)cc1 (centres undefined) |  | 2.51 µM (active) |
| O=C(Nc1ccc(Br)cn1)C1CCN(S(=O)(=O)c2cccs2)CC1 | -29.7% |  |
| C=CCNc1nc(N)c(C(=C(C#N)C#N)c2ccccc2)s1 | -0.832% |  |
| Cc1cccc(NC(=O)c2ccc3ccccc3n2)n1 |  | 3.16 µM (active) |
| CC(C)(C)C(=O)OCc1nc(-c2ccc(O)c(O)c2)cs1 | 9.03% |  |
| CCOC(=O)C1(Cc2ccccc2C)CCCN(C(=O)CCc2c(C)noc2C)C1 (centres undefined) | 0.805% |  |
| O=C(Nc1ccc2ccccc2c1)/C(=C\c1ccc2c(c1)OCO2)NC(=O)c1ccco1 | -6.34% |  |
| Cc1cccc(C(=O)O)c1[N+](=O)[O-] | -4.76% |  |
| COc1ccc2c3c(c(=O)oc2c1)C1O[C@](CCCCN2C(=O)c4ccccc4C2=O)(Cc2c1ccc1ccccc21)O3 | -1.17% [at 1.84 µM] |  |
| Nc1ccc(N=Nc2ccccc2Cl)c(N)n1 |  | 2.82 µM (active) |

| Structure (SMILES) | activation, negative = inhibition | Potency |
| --- | --- | --- |
| CC(=O)Nc1ccc(-c2csc(NC=C3C(=O)OC(C)(C)OC3=O)n2)cc1 | 25.5% |  |
| O=C(c1cnn(-c2ccc(Cl)cc2)c1)c1ccccc1O |  | 3.55 µM (active) |
| O=C(CCN1C(=O)c2ccncc2C1=O)Nc1ccc2c(c1)OCCO2 | 2.25% |  |
| CCn1c(SCC(=O)Nc2ccc3c(c2)OCCO3)nnc1C(C)C | 0.546% |  |
| CC1CCCN(C(=O)c2cc(-c3ccco3)nc3ccccc23)C1 (centres undefined) | -3.82% |  |
| Cc1nonc1NC(=O)c1oc2ccccc2c1C | 27.1% |  |
| O=C(COC(=O)CNC(=O)C1CCCCC1)NCc1ccccc1 | 0.266% |  |
| O=C(Nc1cccc2cccnc12)c1cccc(Cl)c1 | 2.18% |  |
| Cc1ccccc1Nc1nc(N)nc(CSc2ccccc2)n1 |  | 1.41 µM (active) |
| CC(C)Cc1cc(C(=O)NCCc2ccccc2)no1 |  | 3.16 µM (active) |
| O=C(CCN1c2ccccc2Sc2ccccc21)Nc1ccccc1 | -4% |  |
| O=C(Nc1ccccc1N1CCN(C(=O)c2ccccc2)CC1)c1ccc2c(c1)OCO2 | -7.83% |  |
| CCOC(=O)Cn1nnnc1C | -2.92% |  |
| COc1ccc(OCc2cc(C(=O)N3CCCC3)no2)c2ccccc12 |  | 3.98 µM (active) |
| N#Cc1cccc(NC(=O)C2CCCN(C(=O)c3ccc(Cl)cc3)C2)c1 (centres undefined) | 2.15% |  |
| Cc1ccc(NC(=O)CCCNC(=O)c2ccc(Cl)cc2)cc1S(=O)(=O)N1CCOCC1 | 0.843% |  |
| O=C(O)/C(=C/c1cccnc1)NC(=O)c1ccccc1 | 2.06% |  |
| COc1ccc(/C=C2\SC(=O)N(CCC(=O)NCCCn3ccnc3)C2=O)cc1 | 29.9% |  |
| O=C(Nc1ccncc1)c1ccc([N+](=O)[O-])cc1Cl | 1.06% [at 1.84 µM] |  |
| COc1ccc(NC(=O)c2ccc(OC)cc2)cc1 |  | 1.41 µM (active) |
| CCCNS(=O)(=O)c1ccc(CCC(=O)NCc2cccnc2)cc1 | -7.87% |  |
| O=C(NCCc1ccc(F)cc1)c1ccc2nccnc2c1 |  | 1.12 µM (active) |
| O=C1C(C=NCC2CCCO2)=C(O)c2ccccc21 (centres undefined) |  | 2.82 µM (active) |

| Structure (SMILES) | activation, negative = inhibition | Potency |
| --- | --- | --- |
| COc1cc(OC)cc(-c2c(-c3cccs3)c3cc(-c4ccc(OC)cc4F)ccc3n2C)c1 | -4.07% |  |
| COc1ccc(CCNC(=O)COc2ccc3c(c2)OCO3)cc1 | 0.182% |  |
| COn1c(-c2ccc(Cl)cc2Cl)nc2ncccc21 | -2.3% |  |
| COc1ccc(S(=O)(=O)N2CCOCC2)cc1C(=O)Nc1nc2ccccc2s1 | -0.0677% |  |
| COC(=O)CSc1nc2ccccc2c(=O)n1Cc1ccccc1 | -0.304% |  |
| Cc1c(NC(=O)Nc2ccccc2)cccc1[N+](=O)[O-] | -9.25% |  |
| Cc1ccc2nc(SCC(=O)NC3CCCC3)[nH]c2c1 | -4.55% |  |
| Cc1ccc(NS(=O)(=O)c2ccc3c(c2)CC(=O)N3)cc1Cl | -0.719% |  |
| COc1ccc(Cc2nc3ccc(C(=O)NCC4CCOCC4)cc3o2)cc1OC | 24.7% |  |
| CCN(C(=O)COC(=O)Cc1c(F)cccc1Cl)c1c(N)n(Cc2ccccc2)c(=O)[nH]c1=O | -0.28% |  |
| CC(C)(C)OC(=O)NCCCCCNC(=O)c1[nH]cnc1C(=O)Nc1nccs1 | -0.539% |  |
| COc1cccc(/C=C/C(=O)OCC(=O)N2CCN(c3ccccc3)CC2)c1 | -8.64% |  |
| Brc1ccc(-c2csc(N/N=C/c3ccc4c(c3)OCO4)n2)cc1 | -5.19% |  |
| Cn1c(S(=O)(=O)O)nc2ccccc21 | 0.212% |  |
| CN(C(=O)CSc1nnc(-c2ccc3c(c2)OCO3)o1)C1CCS(=O)(=O)C1 (centres undefined) | -4.13% |  |
| CCN1/C(=C/c2ccc3ccc(C)cc3[n+]2CC)Sc2ccccc21 | -22.4% |  |
| O=C(CCNS(=O)(=O)c1ccccc1C(F)(F)F)Nc1ccncc1 | -2.35% |  |
| N=c1c2c(-c3ccccc3)c(-c3ccccc3)n(Cc3ccccc3)c2ncn1CCCO | -18.6% |  |
| COc1cccc(C(=O)Nc2nnc(S(=O)(=O)N3CCCCC3)s2)c1 | 3.53% |  |
| CC(OC(=O)/C=C/c1ccccc1)C(=O)NC1CCCCC1C (centres undefined) | -4.92% |  |
| Cc1ccc(F)cc1NC(=O)c1ccc2c(c1)OCO2 | 8.79% |  |
| Cc1cc2c(=O)n(C)c(SCC(=O)c3cc4ccccc4o3)nc2s1 | 1.71% |  |
| C/C(N)=C(/C#N)C(=O)COC(=O)CNS(=O)(=O)c1ccc(C)cc1 | 14.1% |  |
